In PubChem BioAssay (NCATS):
Results filed as inconclusive are left out. Unmarked numbers belong to inactive results. Calls of active or inactive are those of the source. The call rests on the fitted dose curve; in most records, active means well fitted inhibition curve with a large enough effect; inconclusive means small, poorly fitted or top-dose-only effect; inactive means no such curve, though single readings can be large or run the other way.

Target: Tyrosine-protein kinase Yes (Homo sapiens) (UniProt P07947)
Experiment: qHTS for small molecule inhibitors of Yes1 kinase: Primary Screen (AID 686947); further: nearly all actives have a fitted effect of over 60% in size
Settings: Yes1 kinase biochemical qHTS inhibition; series mostly up to 76.9 µM; activity change, negative = inhibition: at the top concentration
Source text: The Src family of non-receptor protein tyrosine kinases contains nine members, including Yes1, Src, Fyn, Lyn, and […]. These kinases have important roles in a variety of cellular functions, such as cell proliferation, survival, and differentiation. Src, the most well characterized member of this family, has been previously identified as a proto-oncogene. […] In melanoma, it has been shown that Yes1, and not other family members, such as Src, is functionally involved in the malignant phenotype. Additionally, a recent study examining the downregulation of Yes1 by shRNA found significant effects on cell survival/growth for basal-like and Her2-positive breast cancers. Despite the potential for Yes1 to be a target for the above-described cancers, there are very few reports on the identification of potent and selective inhibitors of Yes1 kinase. Antagonists of Yes1 would further elucidate Yes1 biology and help to confirm whether Yes1 is a viable target for therapeutic intervention in a variety of cancers.
A compound that inhibits Yes1 could be important for the treatment of various cancers in which Yes1 is highly expressed and can also be used as a tool compound to help further elucidate Yes1 biology. To that end, we have developed a sensitive HTS biochemical assay for Yes1 activity. This assay was screened against several small compound libraries to look for modulators of activity. Inhibition is the desired output for this assay.
NIH Molecular Libraries Probe Production Centers Network [MLPCN]
NIH Chemical Genomics Center [NCGC]
Two micoliter of Yes1 enzyme (columns 1-2, 5-48; Millipore, Billerica, MA) are dispensed into Greiner, white solid-bottom 1536-well assay plates; columns 3 and 4 receive buffer without Yes1 as a control for maximum inhibition. Compounds (23 nL) are then transferred via Kalypsys pin tool equipped with 1536-pin array (10 nL slotted pins, V&P Scientific, San Diego, CA). […] Following addition of compound and a 20 minute incubation, 1 uL of substrate (ATP and poly-E4Y from Sigma-Aldrich, St. Louis, MO) is added, and the biochemical reaction is allowed to progress for 60 minutes at room temperature. The production of ADP is then quantified by the ADP-Glo Kit (Promega, Madison, WI). First, 2 uL of the first kit reagent is added, and the reaction is incubated for 45 minutes; then, 4 uL of the second kit reagent are added and the reaction is incubated for 30 minutes at which time the luminescence is read on a Viewlux plate reader (Perkin-Elmer, Waltham, MA). The final concentration of reagents in the reaction are 4 nM Yes1, 0.1 mM ATP, 100 uM EGTA, 10 mM MgCl2, 0.3 mg/mL poly(E4Y), 50 mM Tris pH 7.5, 1 mM DTT, 150 mM NaCl, 0.01% Brij-35, and 5% glycerol. Data are normalized to DMSO-treated control columns with (maximum signal) and without (minimum signal) enzyme.
Potency means the concentration at half of the fitted maximal effect.

Tyrosine-protein kinase Yes (Homo sapiens), sequence (P07947 whole entry, looked up): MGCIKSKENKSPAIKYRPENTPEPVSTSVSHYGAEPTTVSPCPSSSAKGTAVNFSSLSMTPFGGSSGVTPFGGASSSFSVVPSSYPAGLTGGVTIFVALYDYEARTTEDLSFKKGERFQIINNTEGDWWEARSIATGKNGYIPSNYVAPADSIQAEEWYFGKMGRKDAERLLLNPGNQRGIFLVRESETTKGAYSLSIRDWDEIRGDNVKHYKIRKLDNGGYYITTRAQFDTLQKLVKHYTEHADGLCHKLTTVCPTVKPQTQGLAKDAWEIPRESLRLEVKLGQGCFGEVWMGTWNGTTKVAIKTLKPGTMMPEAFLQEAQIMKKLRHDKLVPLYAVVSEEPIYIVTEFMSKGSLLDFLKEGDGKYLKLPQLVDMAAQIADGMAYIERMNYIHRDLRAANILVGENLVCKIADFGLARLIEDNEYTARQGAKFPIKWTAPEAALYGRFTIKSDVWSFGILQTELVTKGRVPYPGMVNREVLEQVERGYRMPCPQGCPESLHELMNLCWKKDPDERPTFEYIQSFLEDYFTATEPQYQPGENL

| SMILES | activity change, negative = inhibition | Potency |
| --- | --- | --- |
| O=C(O)CCC1CCC(c2cc(F)ccc2F)(S(=O)(=O)c2ccc(Cl)cc2)CC1 (stereo unspecified) | 14.3% | – |
| O=C(O)c1ccc(-c2cc3cccnc3c(-c3ccc4nonc4c3)n2)cc1 | 26.1% | – |
| c1ccc2c(-c3cnn4cc(-c5ccc(N6CCNCC6)cc5)cnc34)ccnc2c1 | – | 0.137 µM (active) |
| OC[C@H]1O[C@@H](n2cnc3c2NC=NC[C@@H]3O)C[C@H]1O | – | 21.8 µM (active) |
| COc1cccc2c1CCCC2CCCN1CCN(C2CCCCC2)CC1 (stereo unspecified) | 5.63% | – |
| CC(C)[C@H](CO)Nc1nc(Nc2ccc(C(=O)O)c(Cl)c2)c2ncn(C(C)C)c2n1 | – | 0.0194 µM (active) |
| O=C(Nc1cc(Cl)cc2c1[nH]c1cnccc12)c1cccnc1 | -5.45% | – |
| CC(C)(C(=O)NCC(F)(F)C(F)(F)F)C(=O)N[C@@H]1C(=O)Nc2ccccc2-c2ccccc21 | -4.57% | – |
| Cn1cc(C=C2C(=O)Nc3cccnc32)c2ccccc21 | – | 0.519 µM (active) |
| O=c1cc(CN2CCOCC2)occ1OCCCCCSc1ccnc2cc(C(F)(F)F)ccc12 | -19.4% | – |
| CN(C)Cc1ccc(-c2nc3cccc4c3n2CCNC4=O)cc1 | – | 13.7 µM (active) |
| COc1cc2ncnc(-n3nc(-c4ccccn4)nc3N)c2cc1OC | – | 2.74 µM (active) |
| Clc1ccc(-c2nc3sccn3c2C=NOCc2ccc(Cl)c(Cl)c2)cc1 | 50% | – |
| CCOC(CN1C(=O)[C@](CC(=O)Nc2ccc(C)cc2)(NC(=O)Nc2ccc(C)cc2)c2ccccc21)OCC | -2.03% | – |
| O=C(Nc1ccccc1-c1cn2c(CN3CCNCC3)csc2n1)c1cnc2ccccc2n1 | -9.99% | – |
| CCOc1ccc(Nc2nc(-c3c(C)nc4ccccn34)cs2)cc1 | -17.7% | – |

| SMILES | activity change, negative = inhibition | Potency |
| --- | --- | --- |
| CC(C)(C)c1cc(C(=O)O)c(NC(=O)Nc2ccc3[nH]ncc3c2)s1 | -1.91% | – |
| CO[C@H]1C=CC=C(C)C(=O)NC2=CC(=O)C(NCCN(C)C)=C(C[C@@H](C)C[C@H](OC)[C@@H](O)[C@@H](C)C=C(C)[C@@H]1OC(N)=O)C2=O | -5.46% | – |
| CC(C)(C)COc1ccc(-n2cc(C(=O)O)cn2)cc1C#N | -2.82% | – |
| COc1ccc(C2CC(c3ccccc3)=NN2c2ccc(S(N)(=O)=O)cc2)cc1 (stereo unspecified) | 10% | – |
| COc1cc2nc(-c3ccc(N4CCN(C)CC4)cc3)nc(NCCN3CCOCC3)c2cc1OC | -6.67% | – |
| O=C(N[C@@H](c1ccccc1)[C@@H]1CCCCN1)c1cccc(C(F)(F)F)c1Cl | 2.3% | – |
| CC(C)C(=O)Nc1ncc(-c2cc(C(F)F)nn2-c2c(Cl)cccc2Cl)s1 | – | 27.4 µM (active) |
| CO[C@H]1C[C@@H]2CC[C@@H](C)[C@@](O)(O2)C(=O)C(=O)N2CCCC[C@@H]2C(=O)O[C@H]([C@H](C)C[C@@H]2CC[C@H](OCCO)[C@H](OC)C2)CC(=O)[C@H](C)C=C(C)[C@@H](O)[C@@H](OC)C(=O)[C@H](C)C[C@H](C)C=CC=CC=C1C | 1.15% | – |
| O=c1cc(N2CCOCC2)oc2c(-c3cccc4c3sc3ccccc34)cccc12 | 36.7% | – |
| O=C1C(Cl)=C(NCCN2CCOCC2)C(=O)c2ncccc21 | – | 6.88 µM (active) |
| CC1=C(/C=C/C(C)=C/C=C/C(C)=C/C(=O)Nc2ccc(O)cc2)C(C)(C)CCC1 | -9.78% | – |
| CC/C(=C(\c1ccccc1)c1ccc(OCCN(C)C)cc1)c1ccccc1 | 3.55% | – |
| CC(=O)N(C)C1(c2ccccc2)CCN(CCC[C@]2(c3ccc(Cl)c(Cl)c3)CCCN(C(=O)c3ccccc3)C2)CC1 | -21.7% | – |
| Cc1nc(N)sc1-c1ccnc(Nc2ccc(N3CCOCC3)cc2)n1 | – | 0.308 µM (active) |
| O=C(CCCCCCC(=O)Nc1ccccc1)NO | -5.22% [at 154 µM] | – |
